Several values for one entry are separate records, joined by “and”; a condition that tells them apart may be missing. Equal entries are not always repeated. Values without a mark were called inactive.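 Rule for the calls, unless noted: active = superoxide response below 65% of plate, a cut near 3 SD across the whole screen; inactive = the rest.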 Peptide text beside a SMILES is read from it.
Molecular target: Integrin beta-1 (Homo sapiens) + Integrin alpha-4 (Homo sapiens) (UniProt P13612+P05556)
Assay: inhibition of HUTS-21 binding to VLA-4, pilot screen, VLA-4 allosteric modulator project, U937 cells, HUTS-21 mAb, flow cytometry, validation set (AID 2674;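 active = inhibition above 50%, about 3 SD of the validation set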;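 note: antibody binding induced by the VLA-4 ligand LDV present at three times its Kd; 0% = LDV ligand with antibody and no compound and 100% = antibody without LDV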)
Conditions: HUTS-21 LIBS mAb binding, at 6.7 µM, active compounds read high, binding induced by LDV ligand

Chain of Integrin beta-1 (Homo sapiens) + Integrin alpha-4 (Homo sapiens) (P05556 whole entry, looked up): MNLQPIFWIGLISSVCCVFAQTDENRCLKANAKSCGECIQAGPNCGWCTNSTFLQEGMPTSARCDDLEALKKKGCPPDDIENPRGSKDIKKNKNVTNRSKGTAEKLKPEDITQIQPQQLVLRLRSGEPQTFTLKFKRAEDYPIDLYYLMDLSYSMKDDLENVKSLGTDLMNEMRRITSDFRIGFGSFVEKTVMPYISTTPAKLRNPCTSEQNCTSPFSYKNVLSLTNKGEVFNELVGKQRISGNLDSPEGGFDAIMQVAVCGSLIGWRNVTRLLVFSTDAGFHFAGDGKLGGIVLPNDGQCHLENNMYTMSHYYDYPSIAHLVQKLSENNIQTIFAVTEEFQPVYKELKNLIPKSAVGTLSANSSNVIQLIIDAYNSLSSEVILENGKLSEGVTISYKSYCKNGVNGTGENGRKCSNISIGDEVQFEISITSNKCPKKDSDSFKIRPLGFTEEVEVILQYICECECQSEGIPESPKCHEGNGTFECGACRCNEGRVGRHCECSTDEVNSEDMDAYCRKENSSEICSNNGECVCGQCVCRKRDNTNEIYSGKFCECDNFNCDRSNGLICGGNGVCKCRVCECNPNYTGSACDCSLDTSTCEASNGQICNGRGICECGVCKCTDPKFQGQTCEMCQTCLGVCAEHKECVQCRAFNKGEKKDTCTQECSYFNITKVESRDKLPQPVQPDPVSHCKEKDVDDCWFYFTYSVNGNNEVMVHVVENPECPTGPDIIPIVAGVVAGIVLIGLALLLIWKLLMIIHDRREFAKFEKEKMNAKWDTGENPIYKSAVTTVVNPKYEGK
Chain of Integrin beta-1 (Homo sapiens) + Integrin alpha-4 (Homo sapiens) (P13612 whole entry, looked up): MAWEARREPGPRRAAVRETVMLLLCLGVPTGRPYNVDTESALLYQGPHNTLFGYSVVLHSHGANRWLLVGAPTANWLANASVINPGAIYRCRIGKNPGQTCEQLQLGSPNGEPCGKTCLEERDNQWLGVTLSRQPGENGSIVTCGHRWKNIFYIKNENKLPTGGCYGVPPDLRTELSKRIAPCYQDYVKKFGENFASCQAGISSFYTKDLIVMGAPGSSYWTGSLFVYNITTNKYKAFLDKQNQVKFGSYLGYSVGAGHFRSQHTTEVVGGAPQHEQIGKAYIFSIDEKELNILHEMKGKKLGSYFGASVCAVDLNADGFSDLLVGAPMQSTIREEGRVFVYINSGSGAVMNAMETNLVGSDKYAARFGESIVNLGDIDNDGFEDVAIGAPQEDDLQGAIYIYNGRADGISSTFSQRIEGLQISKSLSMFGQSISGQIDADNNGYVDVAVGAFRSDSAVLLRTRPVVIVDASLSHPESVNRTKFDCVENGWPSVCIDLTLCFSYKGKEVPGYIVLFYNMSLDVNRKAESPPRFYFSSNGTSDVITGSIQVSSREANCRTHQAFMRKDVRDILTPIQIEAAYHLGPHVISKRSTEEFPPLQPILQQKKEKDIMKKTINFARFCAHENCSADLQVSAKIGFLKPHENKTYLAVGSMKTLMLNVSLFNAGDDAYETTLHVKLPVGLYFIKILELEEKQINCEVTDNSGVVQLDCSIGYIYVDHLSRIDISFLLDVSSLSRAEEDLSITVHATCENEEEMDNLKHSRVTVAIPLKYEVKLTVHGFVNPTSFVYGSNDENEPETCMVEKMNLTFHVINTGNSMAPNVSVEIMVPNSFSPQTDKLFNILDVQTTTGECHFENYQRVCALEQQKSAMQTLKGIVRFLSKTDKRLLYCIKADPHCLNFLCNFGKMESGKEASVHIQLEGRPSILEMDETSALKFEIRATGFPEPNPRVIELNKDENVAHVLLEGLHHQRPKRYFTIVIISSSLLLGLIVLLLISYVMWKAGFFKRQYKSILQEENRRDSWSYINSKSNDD

Compound | inhibition
CC(C)(C)OC(=O)N1CC(O)CC1C(=O)OCC(=O)c1ccc(Cl)cc1 (stereo not drawn) | 2.66%
O=C(O)c1ccc(OCCn2ccnc2)cc1 | 9.63%
CCOc1ccc2ccccc2c1CNc1nnnn1C | 18.2%
COc1ccccc1N1C(=O)C2CC(C)=C(C)CC2C1=O (stereo not drawn) | 19.7%
Cc1coc2c1c(C)cc1oc(=O)c(Cc3ccccc3)c(C)c12 | -11.8%
COc1cc2c3c(c1)C(C)CC(C)(C)N3C(=O)C2=O (stereo not drawn) | 15.2%
NS(=O)(=O)c1cc2c(cc1Cl)NCNS2(=O)=O | -4.52%
O=C(O)C1Cc2ccccc2CN1S(=O)(=O)c1ccccc1 (stereo not drawn) | -12.7%
COc1cccc(C2CC(=O)C3=C(C2)Nc2ccccc2N(C(=O)CCC(=O)O)C3c2ccc(F)cc2)c1 (stereo not drawn) | 11.3%
CCC(C(=O)Nc1ccc2c(c1)OCCO2)c1ccccc1 (stereo not drawn) | 8.29%
COc1ccc(C2C(C(=O)c3ccco3)=C(O)C(=O)N2CC2CCCO2)cc1 (stereo not drawn) | -7.72%
C=CCNC(=O)c1ccc(-c2cccc([N+](=O)[O-])c2)o1 | 6.85%
CC12CCC(C(=O)N(CCC#N)CCC#N)(CC1=O)C2(C)C (stereo not drawn) | 6.4%
CC(=O)c1c(C)c(C)c2n1CCn1c(C)ccc1-2 | -36.9%
COc1cc2cc(C)nc(Cc3cccc4ccccc34)c2cc1OC | 1.12%
Cc1oc2cc(O)cc(O)c2c(=O)c1-c1ccc2c(c1)OCCCO2 | 14.6%
O=CNC1CCCc2c1[nH]c1ccc(Cl)cc21 (stereo not drawn) | -5.64%
COc1ccc2cc(C3(C)NC(=O)NC3=O)ccc2c1 (stereo not drawn) | -9.98%
CC1(C)CC(=O)c2c(nc3ccccc3c2N)C1 | -3.57%
Cc1ccccc1C(=O)Oc1ccc(Sc2ccc(O)cc2)cc1 | 0.58%

Compound | inhibition
O=C(NC1CC1)C1CCN(C2CCN(C(=O)Cc3ccc(F)cc3)CC2)CC1 | -3.24%
CCc1cc(/C(Cc2ccccn2)=N\O)c(O)cc1O | -14.1%
CC(=O)NC(CC(C)C)C(=O)NC(Cc1ccccc1)C(N)=O (stereo not drawn) (Ac-Leu-Phe-NH2; configuration not given here) | 20.4%
CN(C)c1ccc(C(CN)c2c[nH]c3ccccc23)cc1 (stereo not drawn) | 9.63%
CCn1cc(C(=O)O)c(=O)c2ccc(C)nc21 | -15.8%
CN1[C@@H]2CC(OC(=O)[C@H](CO)c3ccccc3)C[C@H]1[C@@H]1O[C@@H]12 (stereo partly drawn) | 0.25% and 6.4%
CCOc1cc2c3c(c1)C(C)=CC(C)(C)N3C(=O)C2=O | 35.1%
Cc1ccc(C)c(OCCCC(C)(C)C(=O)O)c1 | -0.45%
CC1(C)C(=O)OC(C(=O)c2ccc(Cl)cc2)C(C)(C)C1=O (stereo not drawn) | -11.9%
CC1(CC(=O)Nc2ccccc2)NC(=S)N(c2ccccc2)N1 (stereo not drawn) | -0.43%
COc1cc2c(cc1OC)C(C)=NC1(CCCCC1)C2 | -29.2%
Cc1occc(=O)c1O | -5.18%
COC1CCN(Cc2cn(Cc3ccccc3)nc2-c2cc3ccccc3o2)CC1 | 22.4%
COc1cccc2c(O)cc(=O)n(C)c12 | 3.67%
CCN1C(=O)C(CC(=O)Nc2ccc(F)cc2)N(Cc2ccco2)C1=S (stereo not drawn) | 15.1%
O=C(Cc1ccccc1[N+](=O)[O-])NCc1ccncc1 | 6.4%
O=C1CC2(CCCC2)CC(=O)N1CCCCN1CCN(c2ncccn2)CC1 | 7.85%
CCC(=O)c1ccc(OCc2ccc(C(=O)OC)cc2)cc1 | 4.27%
COc1cccc(NC(=O)C2CC(=O)OC23CCOC(C)(C)C3)c1 (stereo not drawn) | 19.1%

System: not listed separately
Assay: superoxide lowering in aged yeast cells, pilot screen, validation compound set (AID 2706);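 note: yeast exposed to compound for one week at 30 degrees C before staining; 100% = mean of all compound wells on the same plate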
Conditions: S. cerevisiae aging, superoxide DHE fluorescence; at 10 µM; active compounds read low

Compound | superoxide response (% of plate)
CC(C)(C)OC(=O)N1CC(O)CC1C(=O)OCC(=O)c1ccc(Cl)cc1 (stereo not drawn) | 105%
O=C(O)c1ccc(OCCn2ccnc2)cc1 | 91.6%
CCOc1ccc2ccccc2c1CNc1nnnn1C | 91%
COc1ccccc1N1C(=O)C2CC(C)=C(C)CC2C1=O (stereo not drawn) | 109%
Cc1coc2c1c(C)cc1oc(=O)c(Cc3ccccc3)c(C)c12 | 90.7%
COc1cc2c3c(c1)C(C)CC(C)(C)N3C(=O)C2=O (stereo not drawn) | 99%
NS(=O)(=O)c1cc2c(cc1Cl)NCNS2(=O)=O | 89.4%
O=C(O)C1Cc2ccccc2CN1S(=O)(=O)c1ccccc1 (stereo not drawn) | 107%
COc1cccc(C2CC(=O)C3=C(C2)Nc2ccccc2N(C(=O)CCC(=O)O)C3c2ccc(F)cc2)c1 (stereo not drawn) | 98%
CCC(C(=O)Nc1ccc2c(c1)OCCO2)c1ccccc1 (stereo not drawn) | 96.9%
COc1ccc(C2C(C(=O)c3ccco3)=C(O)C(=O)N2CC2CCCO2)cc1 (stereo not drawn) | 105%
C=CCNC(=O)c1ccc(-c2cccc([N+](=O)[O-])c2)o1 | 101%
CC12CCC(C(=O)N(CCC#N)CCC#N)(CC1=O)C2(C)C (stereo not drawn) | 98%
CC(=O)c1c(C)c(C)c2n1CCn1c(C)ccc1-2 | 99.4%
COc1cc2cc(C)nc(Cc3cccc4ccccc34)c2cc1OC | 95.6%
Cc1oc2cc(O)cc(O)c2c(=O)c1-c1ccc2c(c1)OCCCO2 | 100%
O=CNC1CCCc2c1[nH]c1ccc(Cl)cc21 (stereo not drawn) | 113%
COc1ccc2cc(C3(C)NC(=O)NC3=O)ccc2c1 (stereo not drawn) | 104%
CC1(C)CC(=O)c2c(nc3ccccc3c2N)C1 | 89.8%
Cc1ccccc1C(=O)Oc1ccc(Sc2ccc(O)cc2)cc1 | 94.1%

Compound | superoxide response (% of plate)
O=C(NC1CC1)C1CCN(C2CCN(C(=O)Cc3ccc(F)cc3)CC2)CC1 | 106%
CCc1cc(/C(Cc2ccccn2)=N\O)c(O)cc1O | 104%
CC(=O)NC(CC(C)C)C(=O)NC(Cc1ccccc1)C(N)=O (stereo not drawn) (Ac-Leu-Phe-NH2; configuration not given here) | 91.8%
CN(C)c1ccc(C(CN)c2c[nH]c3ccccc23)cc1 (stereo not drawn) | 99.4%
CCn1cc(C(=O)O)c(=O)c2ccc(C)nc21 | 99.5%
CN1[C@@H]2CC(OC(=O)[C@H](CO)c3ccccc3)C[C@H]1[C@@H]1O[C@@H]12 (stereo partly drawn) | 99.8% and 101%
CCOc1cc2c3c(c1)C(C)=CC(C)(C)N3C(=O)C2=O | 108%
Cc1ccc(C)c(OCCCC(C)(C)C(=O)O)c1 | 104%
CC1(C)C(=O)OC(C(=O)c2ccc(Cl)cc2)C(C)(C)C1=O (stereo not drawn) | 104%
CC1(CC(=O)Nc2ccccc2)NC(=S)N(c2ccccc2)N1 (stereo not drawn) | 109%
COc1cc2c(cc1OC)C(C)=NC1(CCCCC1)C2 | 100%
Cc1occc(=O)c1O | 100%
COC1CCN(Cc2cn(Cc3ccccc3)nc2-c2cc3ccccc3o2)CC1 | 104%
COc1cccc2c(O)cc(=O)n(C)c12 | 98.4%
CCN1C(=O)C(CC(=O)Nc2ccc(F)cc2)N(Cc2ccco2)C1=S (stereo not drawn) | 107%
O=C(Cc1ccccc1[N+](=O)[O-])NCc1ccncc1 | 97.3%
O=C1CC2(CCCC2)CC(=O)N1CCCCN1CCN(c2ncccn2)CC1 | 101%
CCC(=O)c1ccc(OCc2ccc(C(=O)OC)cc2)cc1 | 90.3%
COc1cccc(NC(=O)C2CC(=O)OC23CCOC(C)(C)C3)c1 (stereo not drawn) | 88.5%

— PubChem BioAssay
